Compound activity: PubChem BioAssay, National Center for Advancing Translational Sciences (NCATS)
Tau fluor counter – Counterscreen qHTS for Inhibitors of Tau Fibril Formation, Fluorescence Polarization | tau K18 P301L Alexa594 fluorescence, heparin fibrillization | Potency, µM (series often up to 57.7 µM), inactives show at the highest dose activity change, negative = decrease | 280,000 tested, 0.93% active | AID 1463, 2008; note: potency is the fitted concentration of half-maximal effect; nearly all actives have a fitted effect of over 55% in size
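Human tau K18 P301L (15 uM unlabeled, 0.24 uM Alexa 594-labeled) in 100 mM sodium acetate pH 7 with 20 uM heparin, 6 hr at 37 C. ThT 30 uM added, 1 hr ambient; Alexa 594 FP and total fluorescence read at 555/632 nm.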
Sfp inh – qHTS Assay for Inhibitors of Bacillus subtilis Sfp phosphopantetheinyl transferase (PPTase). 310,000 tested, 3.5% active. Biochemical Sfp PPTase activity, qHTS. Potency, µM, for the others: largest response in the series, negative = inhibition, most hits filed as inhibitors. 4'-phosphopantetheinyl transferase ffp (Bacillus subtilis), Q9F4F7;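 note: the enzyme is Sfp with the accession as filed and its product quenches rhodamine fluorescence; potency is the fitted concentration of half-maximal effect; 0% = enzyme reaction without inhibitor and -100% = no enzyme wells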
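Sfp 15 nM + cpd, 15 min RT; start w/ rhodamine-CoA 5 uM, BHQ-2-YbbR 12.5 uM (final); 50 mM Hepes pH 7.6, 10 mM MgCl2, 0.01% NP-40, 0.01% BSA; read 525/598 nm at 0 and 30 min.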
Tau fibril FP – qHTS for Inhibitors of Tau Fibril Formation, Fluorescence Polarization; Potency, µM (series often up to 57.7 µM), for inactives: top-dose activity, negative = inhibition, hits mostly inhibitors; K18 P301L tau heparin fibrillization, Alexa594 FP, 6 h; 280,000 tested, 0.39% active; Microtubule-associated protein tau (Homo sapiens), P10636; note: potency is the fitted concentration of half-maximal effect; nearly all actives have a fitted effect of over 55% in size
Target sequence (P10636 561-689 P618L limits assumed): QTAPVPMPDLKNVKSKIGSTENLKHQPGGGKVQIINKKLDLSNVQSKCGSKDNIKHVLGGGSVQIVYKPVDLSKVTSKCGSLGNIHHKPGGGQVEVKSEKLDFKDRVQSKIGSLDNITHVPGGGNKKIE
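Heparin (20 uM) drove fibril formation of recombinant tau K18 P301L, 15 uM unlabeled with 0.24 uM Alexa 594 label, for 6 hr at 37 C in 100 mM sodium acetate pH 7. Fluorescence polarization (555/632 nm) read 1 hr after 30 uM ThT.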
Coupling enz – qHTS Assay for Inhibitors of Fructose-1,6-bisphosphate Aldolase from Giardia Lamblia: Coupling assay counterscreen; AID 2472, 2010; activity change, negative = inhibition, % at 58.2 µM, hits read low; 290,000 tested, 0.67% active; coupling enzyme system counterscreen, AmpLite Red fluorescence; in the data active = activity change below about -30%
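Activity here indicates interference with the coupling reaction, not aldolase inhibition. Compounds at 57.5 uM final met coupling enzymes for 10 min at RT; substrate and AmpLite Red detection followed, with a 525/598 nm fluorescence read after 20 min.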
Tau fibril ThT – qHTS for Inhibitors of Tau Fibril Formation, Thioflavin T Binding; 270,000 tested, 2.1% active; Potency, µM (titrated, usually from 57.4 µM), inactives show at the highest dose activity, negative = inhibition, hits mostly inhibitors; recombinant tau K18 P301L, heparin-induced fibrillization, ThT fluorescence; AID 1460, 2008; Microtubule-associated protein tau (Homo sapiens), P10636; note: potency is the fitted concentration of half-maximal effect; nearly all actives have a fitted effect of over 55% in size
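Using a mix of unlabeled (15 uM) and Alexa 594-labeled (0.24 uM) tau K18 P301L, heparin-triggered fibrillization over 6 hr at 37 C was scored by ThT fluorescence.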
Active calls of the source: *; ? = inconclusive; / = no result shown; ! = not active in a repeat; [ ] = dose if it differs, or a comment. Shown are actives, neighbours in structure and some others; about 5.2% of the full set was active somewhere. Unless noted, calls come from the whole dose curve; as a rule, active = well fitted curve in the direction sought with a large enough effect; inconclusive = small, poorly fitted or top-dose-only effect, or another doubt; inactive = no such curve, though single readings can be large; an effect the other way counts as inactive or inconclusive. Unless noted, % is set by controls: 0 for no effect and ±100 for the full control effect.

SMILES	Tau fluor counter	Sfp inh	Tau fibril FP	Coupling enz	Tau fibril ThT
Cn1cc([N+](=O)[O-])c(C(=O)Nc2nc(-c3ccc(Cl)cc3)cs2)n1	13µM*[quencher]	-5%	7%	-3	?
Cc1cc(C)c(Nc2cc(S(=O)(=O)O)c(N)c3c2C(=O)c2ccccc2C3=O)c(C)c1	7.1µM*[quencher]	50µM*	20µM*	-4	7.9µM*
C/C(=N\NC(=O)c1cc2ccccc2cc1O)c1ccc2c(c1)OCO2	?	-11%	1%	-4	7.1µM*
O=C(CSc1nc(-c2cccc(F)c2)[nH]c1-c1ccccc1)Nc1ccc2c(c1)OCCO2	11µM*[quencher]	/	?	/	?
c1coc(-c2nnc3sc(C4CCCCC4)nn23)c1	19%	35µM*	-2%	1	20%
O=[N+]([O-])c1ccccc1/C=N/n1c(-c2cccnc2)n[nH]c1=S	-22%	?	0%	1	?
Cc1cc(-c2ccccc2)nc(N/N=C/c2ccco2)n1	-6%	3%	-4%	1	-16%
Cc1noc(C)c1-c1cc(N(C)Cc2ccco2)ncn1	/	56µM*	/	0	/
COc1cc2c(cc1OC)C(C)N(C(=O)c1cc3n(n1)C(C(F)(F)F)CC(c1ccco1)N3)CC2 (stereo not drawn)	-25%	40µM*	-10%	-13	?
O=C(CSc1nnc(SCc2ccccc2Cl)s1)N/N=C/c1c[nH]c2ccccc12	14µM*[quencher]	15%	?	-13	-13%
COc1ccc(C(=O)c2c(C(F)(F)F)oc3c2C(=O)c2ccccc2C3=O)cc1	?	-1%	?	-43*	?
O=C(Nc1nc(-c2ccccc2)cs1)c1ccccc1NS(=O)(=O)c1ccc(F)cc1	?	-3%	?	9	14µM*
Cn1nnnc1SCCCNCc1cc(Br)ccc1OCc1ccccc1F	-20%	/	-13%	/	-10%
CC(C)(C)CC(C)(C)c1ccc(OCCOCC[N+](C)(C)Cc2ccccc2)cc1	-11%	40µM*!	-13%	4	/
COC(=O)c1ccc(NC2CC(=O)N(c3ccccc3C)C2=O)cc1 (stereo not drawn)	-6%	-17%	-1%	-1	-15%
O=C(CSc1nc2c(c(=O)[nH]1)CN(Cc1ccc3c(c1)OCO3)CC2)Nc1ccc(F)c(F)c1	-27%	/	-1%	/	?
CCOc1ccccc1NC(=O)Cc1csc(COc2cccc(C)c2)n1	-23%	/	-11%	/	?
O=C1CSC2(N1)C1CC3CC(C1)CC2C3 (stereo not drawn)	-3%	-2%	-12%	2	6%
O=C(Nc1nc(-c2ccc(Cl)cc2)cs1)c1cccnc1	-13%	-7%	-22%	-1	-7%
COC(=O)c1ccc([C@@H]2Nc3c(OC)ccc(C)c3[C@@H]3C=CC[C@@H]32)cc1	?	/	?	/	13µM*
COC(=O)Nc1sc2c(c1C(=O)NCc1ccco1)CCCC2	-5%	79µM*	1%	-2	-5%
COc1ccc(-c2nnc(SCC(=O)N(C)Cc3ccccc3)o2)cc1OC	-22%	/	?	/	10%
O=[N+]([O-])c1cc2c(cc1CN1CCN(c3ccccc3)CC1)OCO2	/	-11%	/	-1	/
CCOC(=O)C1=C(C)n2c(s/c(=C/c3cccc([N+](=O)[O-])c3)c2=O)=NC1c1ccc(O)c(OC)c1 (stereo not drawn)	?	-8%	-6%	1	14µM*
Cc1cc(C)c2cc(C)c(SCC(=O)NCc3ccco3)nc2c1	-13%	4%	9%	7	-20%
